Compound activity (PubChem)
APEX1 inh = inhibitors of human APE1 endonuclease | AID 2517 | Potency, µM (doses to about 65.8 µM), without a hit: at the highest dose activity change, negative = inhibition, actives largely listed as inhibitors | 350,000 tested, 0.35% active | recombinant APE1, TAMRA/BHQ-2 abasic DNA cleavage fluorescence;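 also: potency is read from the fitted curve at half-maximal effect; plate controls were vehicle for no effect and reference inhibitor for full effect; nearly all actives have a fitted effect of over 55% in size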
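Measures dequenching upon AP-site incision of a 5'-TAMRA/3'-BHQ-2 THF-containing duplex, 50 nM; human APE1 0.75 nM after 15 min room-temperature exposure to compound; kinetic three-point read at one-minute spacing.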
GCN5L2 inh-1 = inhibitors of human GCN5L2 histone acetyltransferase | Q92830 | GCN5L2 HAT assay, ThioGlo1 CoA-SH fluorescence | Potency, µM (titrated, usually from 58.9 µM), without a hit: at the highest dose activity change, negative = inhibition, actives largely listed as inhibitors | 390,000 tested, 0.21% active | AID 504327; also: potency is read from the fitted curve at half-maximal effect; % is scaled to controls: 0 for no effect and ±100 for the full control effect
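qHTS, 1536-well. 20nM enzyme, pH 7.5 HEPES/EDTA/Tween-20 buffer; 15 min compound preinc., RT. Start: 75uM H3(1-25), 70uM AcCoA, 50uM ThioGlo1. Read Ex340/Em540 at t=0 (autofluorescence flag) and t=20 min.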
Lamin A splicing = changes lamin A minigene splicing in HeLa cells; HeLa LMNA splicing GFP/RFP minigene ratio, 48 h; 200,000 tested, 0.01% active; Potency, µM (doses to about 46.1 µM), for inactives: top-dose ratio change, negative = inhibition, actives largely listed as inhibitors; active = well fitted inhibition curve with a large enough effect in the signal ratio, with a control signal flat, not every such curve was filed as active; inconclusive = small, poorly fitted or top-dose-only effect, or effect the other way, or a change in a side signal; the % refers to the signal ratio; also: potency is read from the fitted curve at half-maximal effect; % is scaled to controls: 0 for no effect and ±100 for the full control effect
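Read-out is the ratio of GFP to DsRed2 object intensity, acquired by 488 nm laser-scanning cytometry on HeLa lamin A-EGFP minigene reporter cells. Compound incubation 48 hrs at 37 °C in Opti-MEM with 2% FBS; DMSO 0.5% final.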
RECQ1 inh-1 = blocks DNA unwinding by human RECQ1; P46063; RECQ1 DNA unwinding, red fluorescence kinetic read; Potency, µM (titrated, usually from 57.3 µM), for the others: top-dose activity, negative = inhibition, actives largely listed as inhibitors; 240,000 tested, 0.54% active;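 also: potency is read from the fitted curve at half-maximal effect; plate controls were vehicle for no effect and no enzyme for full effect; nearly all actives have a fitted effect of over 30% in size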
Target sequence (P46063 whole entry, looked up): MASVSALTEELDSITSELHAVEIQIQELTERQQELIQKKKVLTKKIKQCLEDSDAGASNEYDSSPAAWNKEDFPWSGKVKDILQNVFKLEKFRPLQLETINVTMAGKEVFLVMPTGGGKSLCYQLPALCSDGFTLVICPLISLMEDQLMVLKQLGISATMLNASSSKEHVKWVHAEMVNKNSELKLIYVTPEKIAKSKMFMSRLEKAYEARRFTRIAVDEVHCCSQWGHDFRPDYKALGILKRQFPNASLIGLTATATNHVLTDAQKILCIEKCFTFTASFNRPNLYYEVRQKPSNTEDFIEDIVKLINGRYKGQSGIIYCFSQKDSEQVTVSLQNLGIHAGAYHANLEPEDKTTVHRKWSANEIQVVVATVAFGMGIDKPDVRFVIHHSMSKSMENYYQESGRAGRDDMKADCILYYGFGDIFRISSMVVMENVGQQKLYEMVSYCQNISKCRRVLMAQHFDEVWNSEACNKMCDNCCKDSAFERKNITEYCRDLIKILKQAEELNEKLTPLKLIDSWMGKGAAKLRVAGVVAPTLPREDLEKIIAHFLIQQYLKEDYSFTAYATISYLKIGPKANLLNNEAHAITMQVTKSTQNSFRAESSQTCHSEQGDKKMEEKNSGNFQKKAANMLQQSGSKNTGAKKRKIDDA
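RECQ1T1 50 nM; forked duplex (20 bp + 30-nt ss tails) 200 nM, ATP 2 mM final; pH 8.0, 2 mM MgCl2, 2.5 ug/ml poly(dI-dC); 15 min compound preincubation; discontinuous kinetic read over 2 h at RT.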
BLM inh = inhibitors of human Bloom syndrome helicase BLM. P54132. recombinant BLM DNA unwinding, fluorescence dequenching. Potency, µM (titrated, usually from 56.1 µM), for the others: at the top dose activity change, negative = inhibition, most hits filed as inhibitors. 350,000 tested, 0.2% active;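 also: potency is read from the fitted curve at half-maximal effect; plate controls were vehicle for no effect and no enzyme for full effect; nearly all actives have a fitted effect of over 35% in size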
TDP1 inh = blocks human tyrosyl-DNA phosphodiesterase 1 | 350,000 tested, 0.28% active | Q9NUW8 | Potency, µM (series often up to 130 µM), for the others: at the highest dose activity change, negative = inhibition, actives largely listed as inhibitors | recombinant TDP1, AlphaScreen DNA substrate cleavage; also: potency is read from the fitted curve at half-maximal effect; % is scaled to controls: 0 for no effect and ±100 for the full control effect; nearly all actives have a fitted effect of over 40% in size
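Compounds were preincubated with Tdp1 (1 nM final) for 15 min at room temperature before substrate (15 nM final) started a 5 min reaction; beads (10 ug/ml final) were then added for 10 min before AlphaScreen detection.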
RECQ1 inh conf = confirmation of human RECQ1 helicase inhibitors | 610 tested, 28% active | Potency, µM (highest dose often 229 µM), without a hit: top-dose activity change, negative = inhibition, hits mostly inhibitors | RECQ1 helicase DNA unwinding, fluorescence | shares compounds with RECQ1 inh-1; also: potency is read from the fitted curve at half-maximal effect; % is scaled to controls: 0 for no effect and ±100 for the full control effect; nearly all actives have a fitted effect of over 45% in size
RECQ1 ADP FP = counter-screen for RECQ1 inhibitors: ADP displacement. shares compounds with RECQ1 inh-1. ADP fluorescence polarization displacement counterscreen. Potency, µM (series often up to 228 µM), without a hit: top-dose activity change, negative = inhibition, most hits filed as inhibitors. 530 tested, 27% active; also: potency is read from the fitted curve at half-maximal effect; % is scaled to controls: 0 for no effect and ±100 for the full control effect; nearly all actives have a fitted effect of over 45% in size
RECQ1 inh-2 = blocks human RECQ1 DNA unwinding; shares compounds with RECQ1 inh-1; recombinant RECQ1 DNA unwinding, red fluorescence; Potency, µM (highest dose often 119 µM), for inactives: at the highest dose activity, negative = inhibition, most hits filed as inhibitors; 1,100 tested, 15% active; AID 504841; also: potency is read from the fitted curve at half-maximal effect; % is scaled to controls: 0 for no effect and ±100 for the full control effect; nearly all actives have a fitted effect of over 50% in size
GCN5L2 inh-2 = human KAT2A HAT inhibition, hit confirmation; shares compounds with GCN5L2 inh-1; GCN5L2 HAT, ThioGlo1 CoA fluorescence, 20 min; Potency, µM, usual class: inhibitors; 140 tested, 70% active; AID 588347
* = called active by the depositor; i = inactive; ? = inconclusive; nt = not tested or not shown; [ ] = remark or other dose. Most compounds without a hit are left out; they make up all but 0.9% or so of the library. Unless noted, calls follow the shape of the dose curve; as a rule, active = well fitted curve in the direction sought with a large enough effect; inconclusive = small, poorly fitted or top-dose-only effect, or another doubt; inactive = no such curve, though single readings can be large; an effect the other way counts as inactive or inconclusive.

SMILES	APEX1 inh	GCN5L2 inh-1	Lamin A splicing	RECQ1 inh-1	BLM inh	TDP1 inh	RECQ1 inh-2	others
COc1ccc(NC(=O)c2noc3c2CCC3)cc1	20µM*	-18.1%	-3.9%	?	-20.4%	14.1µM*	?
COc1cc(/C=C2\CCc3c2nc2ccccc2c3C(=O)O)cc(OC)c1OC	25.1µM*	12.6µM*	nt	10µM*	14.1µM*	nt	?	RECQ1 inh conf=22.4µM*;RECQ1 ADP FP=-10.4%[91.9 µM];GCN5L2 inh-2=20.4*
O=C(CN(Cc1ccccc1)S(=O)(=O)c1ccccc1)N/N=C/c1ccccc1[N+](=O)[O-]	-3.5%	-15.0%	-13.0%	-8.3%	-7.8%	5.1%	nt	RECQ1 inh conf=1.0%;RECQ1 ADP FP=7.7%
CN(C)CC1CCn2c(c(C3=C(c4cn(C)c5ccccc45)C(=O)NC3=O)c3ccccc32)C1 (configuration not stated)	-4.6%	41.8%	nt	?	-5.2%	12.8%	79.4µM*
CCc1ccc(C2/C=C\CNC(c3ccccc3)C(=O)N2Cc2ccc(C)cc2)cc1 (configuration not stated)	-10.9%	nt	nt	6.0%	-3.9%	10.3%	nt
COc1cc(-c2no[n+]([O-])c2C#N)cc(OC)c1OC	-4.0%	nt	nt	nt	nt	nt	nt
N=C1/C(=C/c2ccc(-c3cccc(C(=O)O)c3)o2)C(=O)N=C2SC=C(c3ccccc3)N12	?	22.4µM*	-6.2%[46 µM]	?	?	35.5µM*	?	GCN5L2 inh-2=16.2*
C=CCOC(=O)C1C(=O)CC(C)(O)C(C(=O)OCC=C)C1c1ccc(N(C)C)cc1 (configuration not stated)	0.3%	-1.2%	nt	?	-2.8%	0.0%	-9.0%
CC(=O)n1cc([C@H]2C=C(C(=O)Nc3ccccc3)O[C@@H](OCc3ccc(CO)cc3)C2)c2ccccc21	-6.1%	-14.6%	nt	0.355µM*	-7.6%	6.4%	nt	RECQ1 inh conf=3.1%[114 µM];RECQ1 ADP FP=4.1%[91.9 µM]
CCOC(=O)C1=C([Si](C)(C)C)c2ccccc2N(S(=O)(=O)C(F)(F)F)C1C(=O)OCC (configuration not stated)	0.6%	?	nt	-6.1%	-7.6%[75.6 µM]	1.0%	nt
O=C(O)CCc1nn2c3ccccc3n(CC(=O)c3cccs3)c2nc1=O	-2.4%	-10.8%	nt	1.7%	-4.1%	3.7%	nt	RECQ1 inh conf=7.1%;RECQ1 ADP FP=-3.7%
CC1(C)SC2[C@@H](N=CN3CCCCCC3)C(=O)N2[C@H]1C(=O)O (some centres not stated)	nt	35.1%	?	nt	-4.4%	-4.3%	nt
COC(=O)C1(C(=O)OC)CC2=CC(CC2=O)Cc2ccccc2[C@@H]1C[N+](=O)[O-] (some centres not stated)	0.6%	nt	nt	i	-0.4%	3.1%	nt
COc1ccc(OC)c(N2C(=O)[C@@H]3C(c4ccccc4Cl)=NO[C@@H]3C2=O)c1	?	-27.1%	-4.5%	28.2µM*	-6.0%	nt	?
COC(=O)c1sc2ccccc2c1NC(=O)c1ccc(S(=O)(=O)N2CCCCC2C)cc1 (configuration not stated)	-4.9%	-10.9%	5.2%	5.2%	-4.4%	2.6%	nt	RECQ1 inh conf=4.4%;RECQ1 ADP FP=-5.2%
Cc1c(C)c2c(c(C)c1O)CCC(C)(COc1ccc(CC3SC(=O)NC3=O)cc1)O2 (configuration not stated)	-4.8%	?	1.4%	?	-18.7%	25.2%	?
CCOC(=O)c1sc2ncnc(NCc3ccco3)c2c1C	?	?	?	?	-9.3%	nt	-9.1%
C=C1c2cccc(O)c2C(O)=C2C(=O)[C@]3(O)C(O)=C(C(N)=O)C(=O)C(N(C)C)C3C(O)C12 (some centres not stated)	3.98µM*	10µM*	nt	8.91µM*	-3.6%	nt	-13.1%	RECQ1 inh conf=?;RECQ1 ADP FP=7.94µM*
O=C(CCc1nc2ccccc2s1)NC1CCOC1=O (configuration not stated)	-16.2%	-5.0%	nt	?	1.9%	-3.7%	?
N#Cc1c(-c2ccc(OCCOCCOCCN)cc2)no[n+]1[O-]	-3.6%	nt	nt	nt	nt	nt	nt
Cc1ccc(S(=O)(=O)/N=C2/C=C(Sc3ncn[nH]3)C(=O)c3ccccc32)cc1	-10.6%	22.4µM*	?	?	15.8µM*	10.5%	?	GCN5L2 inh-2=1.29*
COc1ccc(-c2cc(C(=O)O)no2)cc1	6.5%	18.7%	13.3%[46 µM]	?	6.6%	9.2%	4.2%
O=C(O)CSc1nc2sc3c(c2c(=O)n1Cc1ccccc1)CCCCC3	20.6%	-3.3%	nt	nt	-7.8%	nt	nt
COC(=O)c1c(NC(=O)/C=C/C(=O)O)sc(C)c1-c1ccc(C(C)C)cc1	-3.3%	0.0%	?	?	-5.1%	5.5%	-44.6%
Cc1ccccc1N=C/C=C1\N(C)c2ccccc2C1(C)C	?	-0.3%	?	?	4.9%	11.4%	-8.7%
O=C1CC(c2ccco2)CC(O)=C1C=Nc1cc(Cl)ccc1O (configuration not stated)	7.08µM*	-17.8%	?	22.4µM*	-23.1%	?	?
CC(=O)N1CCc2c(sc(NC(=O)C3CC3)c2-c2nc3ccccc3s2)C1	?	-18.2%	-22.6%	i	-9.9%	1.0%	nt
CNc1ccc(Br)cc(C(=O)/C=C/c2cc(OC)ccc2OC)c1=O	-6.2%	?	6.9%	-1.0%	-14.4%	-9.7%	nt
COc1ccc2cc(-c3[nH]ncc3CN3CCCN(c4ccccc4)CC3)ccc2c1	-7.1%	-16.4%	nt	?	-6.0%	8.1%	-23.1%
